Only some compounds are listed: those with a hit (about 2.6% of all), similar ones and a draw of the others.
TWEAK-Fn14 inh – inhibitors of TWEAK-Fn14 interaction signaling | TWEAK-stimulated Fn14 reporter cells, luciferase luminescence, 8 h | inhibition, % at 10 µM | 360,000 compounds, 2% hits; in the data active = inhibition above about 50%
LGR2 antag – Drosophila LGR2 receptor signaling inhibition; HEK293 LGR2, CRE-luciferase, bursicon-stimulated, 4 h; inhibition, % at 9.99 µM; 380,000 compounds, 0.35% hits; AID 720647;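 active = drop in luminescence signal, shown as inhibition above about 50% in the replicate tests, limit read from the data, passing the limit was not always enough; inconclusive = probably only some replicates passing the limit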;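 note: agonist challenge used bursicon conditioned medium at about half maximal strength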
LMP1 NFkB inh – reduces LMP1-driven NF-kappaB luciferase signal | 350,000 compounds, 0.69% hits | inhibition, % at 12.5 µM | AID 504558 | LMP1-induced NF-kappaB luciferase reporter cells, luminescence; in the data active = inhibition above about 41%; inconclusive = no clear call, values can overlap the other calls;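 note: 0% = neutral control wells and 100% = reference inhibitor control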
TROY NFkB inh – blocks TROY-dependent signaling in reporter cells; Q293 LMP1-TROYcd NF-kB luciferase reporter, 4 h; inhibition, % at 10 µM; 360,000 compounds, 0.98% hits; AID 1347056;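 active = compounds whose plate-normalised and pattern-corrected inhibition of the luciferase reporter signal at the single screening dose is 50% or more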
HSP90 inh – HSP90 refolding inhibition in rabbit reticulocyte lysate; luciferase refolding luminescence, 3 h; inhibition, % at 5.6 µM; 290,000 compounds, 0.91% hits; AID 1789;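 active = inhibition above the screen-wide mean plus 3 SD, computed separately per campaign, cut at about 16% in these data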;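 note: 0% = DMSO wells and 100% = 60 µM geldanamycin wells; inhibitors lower the luminescence because luciferase stays unfolded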
aDG glyco up – alpha-DG glycosylation activation; Pro5-aDG cells, alpha-DG glycosylation AlphaScreen (IIH6); 0% Pro5, 100% B10-LARGE cell signal; activation, % at 10 µM; 360,000 compounds, 0.22% hits; AID 624168;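 active = activation of at least 8% versus controls, or a plate z-score of at least 8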;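 note: Pro5 are CHO cells carrying HIG-tagged alpha-DG that lacks glycosylation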
* marks the source's active call; other numbers are inactive results; ? = inconclusive; . = no result shown.

SMILES	TWEAK-Fn14 inh	LGR2 antag	LMP1 NFkB inh	TROY NFkB inh	HSP90 inh	aDG glyco up
COc1ccc(C(=O)NOCc2ccccc2)cc1	86*	73*	48*	47	.	0
O=C(CNc1cccc2ccccc12)N/N=C/c1ccc([N+](=O)[O-])cc1	82*	-5	-14	-1	3	0
O=C(NCc1ccccc1)c1c(O)c2cccc3c2n(c1=O)CCC3	-6	.	2	2	0	3
O=c1cc(Cl)nc2ccccn12	-16	-21	71*	-1	.	0
COc1ccc(S(=O)(=O)NCC(c2cccnc2)N2CCN(c3ccc(F)cc3)CC2)cc1C (configuration not stated)	6	.	82*	-3	2	0
COc1ccc(-c2cc(-c3ccccc3)no2)cc1	69*	78*	-22	18	.	0
C[C@@H]1CN([C@H](C)CO)C(=O)c2cccc(NC(=O)Nc3ccc(C(F)(F)F)cc3)c2O[C@H]1CN(C)C(=O)Nc1ccc(C(F)(F)F)cc1	.	46	.	.	.	.
O=C(Nc1nc2ccccc2[nH]1)C1CC1	-15	-21	-9	-11	3	0
CCCCCOC(=O)C1=C(C)NC(=O)NC1c1ccc(OC)cc1 (configuration not stated)	70*	29	2	3	2	0
CCCNC(=O)C[C@H]1CC[C@@H]2[C@@H](COc3ccc(NC(=O)c4ccccc4)cc3C(=O)N2C)O1	.	23	.	.	.	.
CCC(=O)N[C@H]1CC[C@H](CCn2cc(C3CC3)nn2)O[C@@H]1CO	.	14	.	.	.	.
CCCNC(=O)N(C)C[C@H]1Oc2cc(-c3cncnc3)ccc2S(=O)(=O)N([C@H](C)CO)C[C@@H]1C	.	14	.	.	.	.
C[C@@H]1CN([C@H](C)CO)C(=O)c2cc(NC(=O)Cn3cnnn3)ccc2O[C@@H]1CN(C)Cc1ccc2c(c1)OCO2	.	-11	.	.	.	.
O=C(NCc1cccnc1)/C(=C/c1ccc(-c2cccc(Cl)c2)o1)S(=O)(=O)c1ccccc1	58*	28	-12	-9	9	1
C[C@@H](C(=O)N(C)C[C@H]1OCc2ccccc2-c2ccccc2C(=O)N([C@@H](C)CO)C[C@@H]1C)c1ccccc1	.	1	.	.	.	.
CCCNC(=O)[C@H]1[C@H](CO)[C@H]2Cn3c(ccc(-c4cccc(F)c4)c3=O)[C@H]2N1C(=O)CC	.	10	.	.	.	.
CN(c1ccccc1)S(=O)(=O)c1ccc(NC(=O)c2nc(S(C)(=O)=O)ncc2Cl)cc1	93*	10	-3	71*	0	0
O=C(C[C@H]1C=C[C@@H](NC(=O)CN2CCOCC2)[C@@H](CO)O1)NCCc1ccccc1	.	0	.	.	.	.
c1cncc(-c2ccc3ncnc(NCc4ccc5c(c4)OCO5)c3c2)c1	35	-38	1	12	.	0
COc1ccc(N(CC(=O)NCCSCc2ccccc2C)S(=O)(=O)c2ccccc2)cc1	27	14	0	76*	5	1
COCC#Cc1cnc2c(c1)C(=O)N([C@@H](C)CO)C[C@H](C)[C@@H](CN(C)C(=O)c1ccc3c(c1)OCO3)O2	.	-5	.	.	.	.
CCN1CCN(CCCNC(=O)c2ccc(/C=C3/Sc4ccccc4N(Cc4ccccc4F)C3=O)cc2)CC1	7	21	0	60*	4	1
Nc1nnnn1/N=C/c1ccccc1O	0	1	2	-8	.	0
O=C(NC1CCCC1)c1cc(COc2ccc3ncccc3c2)on1	25	.	28	29	-1	1
Cc1nc([N+](=O)[O-])c(Br)n1CC(=O)c1ccc2ccccc2c1	14	.	-31	23	17*	0
SMILES	TWEAK-Fn14 inh	LGR2 antag	LMP1 NFkB inh	TROY NFkB inh	HSP90 inh	aDG glyco up
CO[C@@H]1CN(C)C(=O)c2ccc(NS(=O)(=O)c3ccc(C)cc3)cc2OC[C@@H](C)N(C(=O)NC(C)C)C[C@@H]1C	.	-1	.	.	.	.
Cc1ccccc1-c1ccc([C@H]2[C@@H](CO)N3CCCCN(Cc4cccnc4)C[C@H]23)cc1	.	-9	.	.	.	.
C/C=C/c1ccc([C@@H]2[C@@H](CO)N(C(=O)NCCC)[C@H]2CNC(=O)C2CCC2)cc1	.	-2	.	.	.	.
CCOC(=O)Cc1csc(NC(=O)c2cccs2)n1	-24	.	-24	-43	-1	0
CC(=O)N(C)C[C@H]1Oc2cc(C#Cc3ccncc3)ccc2S(=O)(=O)N([C@H](C)CO)C[C@@H]1C	.	13	.	.	.	.
CCCCOc1ncnc2c1[nH]c1ccc(F)cc12	45	.	4	7	1	6.5*
CN(C(=O)COc1ccccc1C(=O)NCCOc1ccccc1)c1ccccc1	88*	88*	13	62*	1	0
CCOc1ccc(-c2ccc(SC)nn2)cc1	-15	99*	59*	75*	73*	0
COc1ccc(N(CC(=O)NC2CC3CCC2C3)S(=O)(=O)c2ccccc2)cc1Cl (configuration not stated)	91*	3	-3	11	-1	1
Cc1n[nH]c(=O)n1-c1ccc(C(C)(C)C)cc1	1	.	1	2	-1	0
COC1C(CO)OC(n2c3c(Cl)cccc3c3c4c(c5c6cccc(Cl)c6[nH]c5c32)C(=O)NC4=O)C(O)C1O (configuration not stated)	0	60*	60*	18	.	0
COc1ccc(/C=N/NC(=O)c2cccc(NC(C)=O)c2)c(OC)c1	3	34	-2	-1	13	0
CC(CC1C(C#N)=C(N)SC(N)=C1C#N)c1ccccc1 (configuration not stated)	-2	.	0	50*	4	0
COCCCNc1ncnc2ccc(C)cc12	39	.	-2	55*	-1	5
O=C(C[C@@H]1CC[C@@H]2[C@H](COC[C@@H](O)CN2Cc2nccs2)O1)NCc1ccc(Oc2ccccc2)cc1	.	6	.	.	.	.
CNC[C@H]1Oc2ncc(C3=CCCC3)cc2C(=O)N([C@@H](C)CO)C[C@H]1C	.	0	.	.	.	.
CN(CCNC(=O)c1cccc(N2CCCC2=O)c1)Cc1ccccc1	-25	.	5	1	-1	0
COc1cccc(-c2cc(NC=O)c3ncc(-c4cc(OC)c(OC)c(OC)c4)n3c2)c1	42	-17	.	35	.	0
C[C@@]12C(C[C@H](O)[C@@]34C[C@@H](CCC13)[C@@H](CO)C4=O)[C@](C)(C(=O)O)CC[C@@H]2O (some centres not stated)	16	-14	.	16	.	0
Cc1cc(=O)[nH]c(-c2ccccc2)n1	-6	.	-8	-11	2	0

From PubChem BioAssay
